Shown are actives, neighbours in structure and some others; about 1.6% of the full set was active somewhere.
KCNQ2 enhance: KCNQ2 (rat) channel potentiation. CHO-K1 KCNQ2, FluxOR thallium flux fluorescence; active compounds read high. B-score at 10 µM. O88943. actives 0.54% (n = 310,000);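 active means fluorescence ratio B-score at least 3 SD of library B-scores, with initial fluorescence B-score within 3 of them, cut at about 5.3 in these data; same plate scores as AID 2156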;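 further: B-score of peak minus minimum over baseline fluorescence ratio after K+ and Tl+ stimulus; positive B-score means potentiation of KCNQ2 with more thallium influx and brighter signal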
KCNQ2 inh: KCNQ2 (rat) channel inhibition; B-score at 10 µM; actives 1.1% (n = 310,000); CHO-K1 KCNQ2, FluxOR thallium flux, 20 min; active compounds read low; O88943; AID 2156;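 active means fluorescence ratio B-score at most minus 3 library SDs, with starting brightness B-score within 2 library SDs, cut at about -5.5 in these data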
Kir21 conf inh: confirmation of mouse Kir2.1 potassium channel inhibitors; Tl flux remaining, % of negative control (active compounds read low), % at 10 µM; shares compounds with KCNQ2 enhance; actives 41% (n = 2,300); Kir2.1-expressing cells, FluxOR thallium flux fluorescence; active compounds read low;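 active means Primary-screen hit whose thallium flux fell at least 3 control SD below untreated wells in both duplicates, with normal baseline fluorescence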
HEK293 ctr: parental HEK293 activity in Kir2.1 inhibitor counter-screen. shares compounds with KCNQ2 enhance. parental HEK293 cells, FluxOR thallium flux fluorescence; 0% = unstimulated blank wells. FluxOR signal as % of negative control (100 = no effect), % at 10 µM. actives 19% (n = 2,300);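 active means dye signal at least 3 control SD above or below untreated wells in both duplicates, raw fluorescence within 3, either direction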;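 further: percent is based on the flux ratio of peak minus minimum fluorescence over baseline F0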
CHO-K1 ctr: alters thallium flux in parental CHO-K1 cells, KCNQ2 counter-screen; FluxOR thallium flux fluorescence; zero = vehicle mean+3SD, 100% = vehicle-minus-blank window; activity increase over 3SD of controls, % at 10 µM; actives 43% (n = 1,200); shares compounds with KCNQ2 enhance;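 active means signal rise of at least 3 SD above the untreated control mean, in both duplicate wells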;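 further: counter screen of KCNQ2 potentiator hits so any rise reflects channel-independent effects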
KCNQ1 sel pot: selectivity of KCNQ2 potentiators: effect on human KCNQ1; shares compounds with KCNQ2 enhance; CHO KCNQ1 stable, FluxOR thallium flux fluorescence; beyond 3SD, as % of vehicle-control signal; activation over 3SD threshold, % at 10 µM; actives 28% (n = 1,200); AID 2283;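 active means fluorescence ratio rise of at least 3 SD of vehicle wells above their mean, in both replicate wells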
Target sequence (P51787 whole entry, looked up): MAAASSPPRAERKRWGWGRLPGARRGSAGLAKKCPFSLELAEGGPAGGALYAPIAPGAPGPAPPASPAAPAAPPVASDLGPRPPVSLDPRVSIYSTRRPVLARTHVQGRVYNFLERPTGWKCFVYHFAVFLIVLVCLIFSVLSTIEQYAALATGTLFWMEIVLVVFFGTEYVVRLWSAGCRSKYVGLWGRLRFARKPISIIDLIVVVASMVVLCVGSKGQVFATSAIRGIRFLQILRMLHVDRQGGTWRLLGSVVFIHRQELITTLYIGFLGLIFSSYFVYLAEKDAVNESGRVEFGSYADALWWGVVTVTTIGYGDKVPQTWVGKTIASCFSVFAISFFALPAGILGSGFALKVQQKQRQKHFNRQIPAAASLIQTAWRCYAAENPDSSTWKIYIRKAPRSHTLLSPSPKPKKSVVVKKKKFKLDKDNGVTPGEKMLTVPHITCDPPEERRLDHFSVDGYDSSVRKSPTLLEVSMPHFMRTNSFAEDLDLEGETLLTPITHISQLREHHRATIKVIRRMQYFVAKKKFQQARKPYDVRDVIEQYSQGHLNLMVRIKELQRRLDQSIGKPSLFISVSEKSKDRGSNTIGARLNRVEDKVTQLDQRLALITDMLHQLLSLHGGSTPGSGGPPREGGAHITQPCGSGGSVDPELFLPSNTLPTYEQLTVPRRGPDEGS
KCNQ2 pot conf: confirmation of rat KCNQ2 potassium channel potentiators | actives 68% (n = 1,200) | potentiation, less the hit threshold, % at 10 µM | AID 2287 | CHO-KCNQ2 cells, FluxOR thallium flux fluorescence | shares compounds with KCNQ2 enhance;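 active means fluorescence ratio rising 3 SD or more over the vehicle control mean in both replicates, plus primary screen hit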;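 further: peak minus minimum thallium fluorescence divided by baseline after K/Tl stimulus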
Kir21 spec: tests whether KCNQ2 potentiators also affect mouse Kir2.1; shares compounds with KCNQ2 enhance; AID 2345; activity over 3SD threshold, % at 10 µM; HEK293 Kir2.1, FluxOR thallium flux fluorescence; actives 2% (n = 1,200);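 active means fluorescence ratio rise of at least 3 SD above the vehicle-control mean, seen in both replicates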
KCNQ2 W236L MoA: potentiates the retigabine-insensitive rat KCNQ2 W236L mutant channel. shares compounds with KCNQ2 enhance. CHO KCNQ2-W236L, automated patch clamp current. current increase over 3SD of negative controls (%), active compounds read high, % at 25 µM. actives 10% (n = 940);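 active means current increase at least 3 SD of the untreated controls above them in both duplicate recordings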
Of the large screens only hits and unclear results are named; the others gave an inactive call (follow-up assays come after a bar, where shown).

O=C(Cc1ccc(Cl)cc1)Nc1ccc(Br)cc1	none
COc1cc(C(=O)Nc2ccc3c(c2)N(C(=O)CN2CCN(C)CC2)c2ccccc2CC3)cc(OC)c1OC	none (no result: KCNQ2 enhance)
CCc1cccc(C)c1NC(=O)CCNC(=O)c1cccc(C)c1	none (no result: KCNQ2 enhance)
Cc1cc(NC(=O)CSc2nc3c(C)c(C)ccc3cc2C)no1	KCNQ2 enhance 5.9 | Kir21 conf inh inactive | HEK293 ctr inactive | CHO-K1 ctr inactive | KCNQ1 sel pot inactive | KCNQ2 pot conf inactive | Kir21 spec inactive
CC1Oc2cc3oc4c(O)c(O)ccc4c(=O)c3c(O)c2C1(C)C (stereo unspecified)	KCNQ2 enhance 5.4 | Kir21 conf inh inactive | HEK293 ctr inactive | CHO-K1 ctr inactive | KCNQ1 sel pot inactive | KCNQ2 pot conf inactive | Kir21 spec inactive
CC(C)(C)CC(=O)Nc1cc2c3c(c1)CCC(=O)N3CCC2	none
OCCNCc1c(OCc2ccc(Cl)cc2)ccc2ccccc12	none | Kir21 conf inh 37.0% | HEK293 ctr inactive
CC(/C=C1\SC(=S)N(NC(=O)c2ccc(C)cc2)C1=O)=C\c1ccccc1	KCNQ2 enhance 9.2 | Kir21 conf inh inactive | HEK293 ctr inactive | CHO-K1 ctr inactive | KCNQ1 sel pot inactive | KCNQ2 pot conf inactive | Kir21 spec inactive
CC(NC(=O)c1cccc(N(C)C)c1)c1ccc(-n2ccnc2)cc1 (stereo unspecified)	none
CCC(Sc1nnnn1-c1ccccc1)C(=O)NC(C)c1ccccc1 (stereo unspecified)	none (no result: KCNQ2 enhance)
CCCCc1nc(SCCOC)c2c(=O)n(C)c(=O)n(C)c2n1	none
Clc1cccc2c3c([nH]c12)CCNC3	none (no result: KCNQ2 enhance)
N#CCc1nn(-c2ccccc2)c2ncnc(N)c12	none
O=C(Nc1ccc(N2CCOCC2)cc1)c1cc(-c2ccncc2)nc2ccccc12	none (no result: KCNQ2 enhance)
Cc1ccc2nc(SC(C)C(=O)N3CCOCC3)[nH]c2c1 (stereo unspecified)	none
Clc1ccc2c(c1)C(N1CCNCC1)Cc1ccccc1S2 (stereo unspecified)	KCNQ2 inh -11.6 | Kir21 conf inh 32.0% | HEK293 ctr inactive
COc1ccc(Nc2nc(NCC3CCCO3)c3ccccc3n2)c(OC)c1 (stereo unspecified)	none (no result: KCNQ2 enhance) | Kir21 conf inh 30% | HEK293 ctr inactive
Cc1c(C(=O)Nc2ccc(F)cc2)sc2ncn(CC(=O)N3CCCCC3)c(=O)c12	none (no result: KCNQ2 enhance)
CCc1nc2ccccc2c(C(=O)O)c1C	none (no result: KCNQ2 enhance)
CSc1ccccc1OCc1cc(C(=O)NCCC2=CCCCC2)no1	none (no result: KCNQ2 enhance)
Cc1cc(C)nc(N/N=C/c2ccccc2Cl)n1	none
N#C/C(=N\Nc1ccc(Cl)c(Cl)c1)C(=O)C1CC1	KCNQ2 enhance 6.6 | Kir21 conf inh inactive | HEK293 ctr inactive | CHO-K1 ctr 13 | KCNQ1 sel pot inactive | KCNQ2 pot conf inactive | Kir21 spec inactive | KCNQ2 W236L MoA inactive
CC(C)(C)C(=O)Nc1ccccc1C(=O)NCc1cccnc1	none
O=C(Nc1nc(=O)c2ccccc2s1)c1ccc(F)cc1	KCNQ2 enhance 5.8 | Kir21 conf inh inactive | HEK293 ctr 174% | CHO-K1 ctr inactive | KCNQ1 sel pot inactive | KCNQ2 pot conf inactive | Kir21 spec inactive
CC(C)OCCCNC(=O)c1cn(C)c2ccc(S(=O)(=O)N(C)C3CCCCC3)cc2c1=O	none
Nc1cc(Cl)ccc1C(=O)OCC(=O)N1CCOCC1	none (no result: KCNQ2 enhance)
COc1ccc(S(=O)(=O)NC2CC(C)(C)NC(C)(C)C2)c2ccccc12	none (no result: KCNQ2 enhance)
COc1ccc2ccccc2c1CNCc1ccc(C)cc1	none (no result: KCNQ2 enhance) | Kir21 conf inh 22% | HEK293 ctr inactive
CC(C)(C)c1ccc(C(=O)NNC(=O)c2cccc(Br)c2)cc1	none
COc1ccc(Br)cc1C(=O)Nc1ccccc1N1CCCC1	none (no result: KCNQ2 enhance)
Cc1cccc(C(=O)NCCCNC(=O)c2cccnc2)c1	none
Cc1ccc(N=Nc2ccc(O)c3ncccc23)cc1	KCNQ2 enhance 8.3 | Kir21 conf inh inactive | HEK293 ctr inactive | CHO-K1 ctr inactive | KCNQ1 sel pot 27.0 | KCNQ2 pot conf 13.0 | Kir21 spec inactive | KCNQ2 W236L MoA inactive
CCc1nn(C(CC)C(=O)NCCCN2CC(C)CC(C)C2)c(=O)c2cc3oc(C)cc3n12 (stereo unspecified)	none (no result: KCNQ2 enhance)
O=C(NC(=S)Nc1ccc(N2CCCCC2)cc1)c1cccs1	KCNQ2 enhance 5.8 | Kir21 conf inh inactive | HEK293 ctr 126% | CHO-K1 ctr inactive | KCNQ1 sel pot inactive | KCNQ2 pot conf 3.0 | Kir21 spec inactive | KCNQ2 W236L MoA inactive
CCOC(=O)N1CCN(C(=O)COc2ccc3ccccc3c2Br)CC1	KCNQ2 enhance 8.7 | Kir21 conf inh inactive | HEK293 ctr inactive | CHO-K1 ctr 13 | KCNQ1 sel pot 18 | KCNQ2 pot conf 11 | Kir21 spec inactive | KCNQ2 W236L MoA inactive
Cc1cc(C)c2nc(N3CCC(C(=O)NCCCN4CC(C)CC(C)C4)CC3)sc2c1 (stereo unspecified)	KCNQ2 inh -6.4 | Kir21 conf inh 50% | HEK293 ctr inactive
Cc1ccc(O)c(CNCCNCc2cc(C)ccc2O)c1	none (no result: KCNQ2 enhance) | Kir21 conf inh 38% | HEK293 ctr inactive
Cc1cc(C)c2oc(=O)cc(CN3CCC(C)CC3)c2c1	none (no result: KCNQ2 enhance)
Cc1nc([N+](=O)[O-])cn1CC(=O)c1ccc(OC(F)(F)F)cc1	none (no result: KCNQ2 enhance)
Oc1c(Cl)cc(Cl)cc1/C=N/NC(=S)NC1CC2C=CC1C2 (stereo unspecified)	KCNQ2 enhance 7.2 | Kir21 conf inh inactive | HEK293 ctr inactive | CHO-K1 ctr inactive | KCNQ1 sel pot 70 | KCNQ2 pot conf inactive | Kir21 spec inactive
C=CCC(=O)N1CCCC(CO)(Cc2ccc(F)cc2F)C1 (stereo unspecified)	none (no result: KCNQ2 enhance)
Cc1[nH]c2ccccc2c1CN1CCC(Cc2ccccc2)CC1	none
Cc1nn(C)cc1C(C(=O)NC1CCCCC1)N(Cc1ccccc1Cl)C(=O)c1cnccn1 (stereo unspecified)	none (no result: KCNQ2 enhance)
CCNc1c(NC(=O)C2CCC(C)CC2)c(=O)oc2ccccc12 (stereo unspecified)	none
CO/N=C(\C(=O)O)c1csc(NN=C(C)C)n1	none
